From PubChem BioAssay
Calls of active or inactive are those of the source. How the calls were made is not given here.

Test: inhibition of Brca1/Bard1 split-luciferase complementation, confirmation, counter-screen for Mdm2/MdmX interaction inhibitor project, luminescence, single concentration (AID 504668)
Details: Brca1/Bard1 bimolecular luciferase complementation counterscreen, at 8 µM, active compounds read high

SMILES | inhibition
C=CCSc1nsc(NC(=O)Nc2ccc(F)cc2)n1 | 28% (active)
COc1ccc(-c2oc3cc(OC)c(O)c(OC)c3c(=O)c2OC)cc1O | 28.4% (active)
COc1ccccc1OCC(=O)N/N=C/c1c(O)ccc2ccccc12 | 27.8% (active)
O=C(Nc1ccc(Cl)cc1)Nc1csc([N+](=O)[O-])c1 | 30.6% (active)
Cc1oc2c(Cl)c(Cl)c(O)c(CN(C)C)c2c1C(=O)c1ccc(Cl)cc1 | 26.8% (active)
COc1ccc2[nH]c3c(N4CCC(O)(c5cccc(C(F)(F)F)c5)CC4)ncnc3c2c1 | 32.1% (active)
CC(C)=CCc1c2c(c(O)c3c(=O)c4c(oc13)-c1cc(O)c(O)cc1OC4C=C(C)C)C=CC(C)(C)O2 (centres undefined) | 34.4% (active)
CCOc1ccc(OCc2ccc(C(=O)NN=Cc3ccc[nH]3)cc2)cc1 | 28% (active)
COc1ccc(/C=C2\SC(=S)N(CCC(=O)NCCc3ccc(O)cc3)C2=O)cc1 | 27.4% (active)
O=C(CCCN1C(=O)/C(=C\c2cccc(Br)c2)SC1=S)Nc1cccnc1 | 24.4% (active)
CC(C)(C)N1C(=O)[C@H]2[C@@H](c3ccc(Br)cc3)N3C(=O)N(c4ccc(Br)cc4)C(=O)[C@@]3(Cc3ccccc3)[C@H]2C1=O | 35.6% (active)
O=C(CCCN1C(=O)/C(=C\c2ccccc2)SC1=S)Nc1ccc(O)cc1 | 33.2% (active)
CCN(CC)c1ccc(/C=N/NC(=O)CCC(=O)NCc2ccccc2)c(O)c1 | 33.7% (active)
CCn1c(SCc2c(Cl)cccc2Cl)nc2nc3c(cc2c1=O)CCCC3 | 35.8% (active)
Cc1nc(NC2=NCN(CCCN3CCOCC3)CN2)nc2c(C)cccc12 | 25.4% (active)
Cc1ccc2c(C)nc(Nc3nc(CSc4nc5ccccc5[nH]4)cc(=O)[nH]3)nc2c1 | 32.5% (active)
COc1cccc(/C=N/NC(=O)CNC(=O)C(c2ccccc2)c2ccccc2)c1O | 28.6% (active)
CCc1ccc2[nH]c3nc(N/N=C/c4ccc(O)cc4O)nnc3c2c1 | 29.3% (active)
CCOc1ccc(C(=O)N/N=C(\c2ccccc2)c2ccccn2)cc1 | 30.1% (active)
c1ccc(CNc2nc(-c3ccccn3)nc3ccccc23)cc1 | 23.3% (active)

SMILES | inhibition
COc1ccccc1N(CC(=O)N/N=C/c1c(O)ccc2ccccc12)S(C)(=O)=O | 26.2% (active)
O=C(Nc1ccccc1)C1=C[C@@H](C2CCCCC2)C[C@@H](OCc2ccc(CO)cc2)O1 | 24.1% (active)
CCOC(=O)COc1ccc(/C=C/[N+](=O)[O-])c(OCC(=O)OCC)c1 | 23.7% (active)
CN1C(=O)/C(=C\c2cc(N=Nc3ccccc3)ccc2O)SC1=S | 34.4% (active)
O=C(CCCN1C(=O)/C(=C\c2ccccc2)SC1=S)Nc1ccccc1O | 30.3% (active)
O=C(CCl)c1ccc2c(c1)CCN2C(=O)C1CC1 | 27% (active)
C/C(=N\NC(=O)C1CCCN(S(=O)(=O)c2ccccc2)C1)c1ccccn1 (centres undefined) | 35.2% (active)
CC(C)(C)C(=O)N1CCN(c2ccc(NC(=O)c3ccc([N+](=O)[O-])o3)cc2)CC1 | 30.5% (active)
CC(=O)c1ccc(Sc2nnnn2-c2ccccc2)c([N+](=O)[O-])c1 | 30.1% (active)
Oc1ccccc1CNc1ccc(Br)cn1 | 28.8% (active)
O=C1Nc2cccnc2N(C(=O)CCl)c2ccccc21 | 31.2% (active)
CCOC(=O)C1=C(C)n2c(s/c(=C/c3cccc([N+](=O)[O-])c3)c2=O)=NC1c1ccc(O)c(OC)c1 (centres undefined) | 26.4% (active)
O=C(Nc1ccc(-c2nc3ccccc3[nH]2)cc1)c1ccc2c(c1)OCO2 | 28.7% (active)
Clc1cc2cccnc2c2ncccc12 | 31.6% (active)
C[C@@]12C(=O)Nc3cc(Cl)ccc3C(=O)N1[C@H]1c3cc(Br)ccc3OC[C@@H]1[C@@H]2c1ccccc1 | 30.8% (active)
CC(=O)/C(C#N)=C1\NC(=O)C(Cc2cc(Cl)ccc2Cl)S1 (centres undefined) | 31.2% (active)
CC(=O)OC[C@H]1O[C@@H](n2ncc(=O)[nH]c2=O)[C@H](OC(C)=O)[C@@H]1OC(C)=O | 31.6% (active)
Cc1cccc(C(=O)NC(C(=O)Nc2nc(-c3ccccn3)cs2)C(C)C)c1 (centres undefined) | 30.7% (active)
CCOc1ccc(CNC(=O)c2cc3oc4ccccc4c3n2C)cc1 | 25.6% (active)
